# PPC-1+TRAIL kill – compounds killing PPC-1 cancer cells with TRAIL present, primary screen, TRAIL potentiator project, ATPLite luminescence, uHTS; PPC-1 cells + TRAIL, ATPLite viability luminescence; cell killing (% activity), % at 4 µM or 5 µM; 220,000 tested, 0.41% active;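 active means cell killing above 50% in the first pass at 4 µM, then a duplicate retest at 5 µM averaging 50% or more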;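 further: plate controls were cells with TRAIL plus DMSO for no effect and medium-only wells lacking cells for full effect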
# TWEAK-Fn14 inh – inhibitors of TWEAK-Fn14 signaling, primary screen, luciferase reporter cells, uHTS | TWEAK-stimulated Fn14 reporter cells, luciferase luminescence, 8 h | inhibition, % at 10 µM | AID 1159606, 2016 | 360,000 tested, 2% active; in the data active means inhibition above about 50%
# Platelet DG rel – inhibitors of platelet dense granule secretion, primary screen, cell-based, MLPCN, human platelets | human platelet-rich plasma, SFLLRN dense granule ATP release, luminescence | inhibition, %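 (compounds screened at 7.5 µM in platelet-rich plasma)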 | 300,000 tested, 0.22% active;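 active means mean replicate score, as percent of positive control, at or above 50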
# TRAIL sens C8 – viability loss with TRAIL in NB7+C8 cells, primary screen, TRAIL sensitizer project, cell-based, ATPlite luminescence; inhibition (viability loss, TRAIL sensitization), % at 10 µM; 360,000 tested, 1% active; AID 624354, 2012;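 active means compounds causing at least 50% loss of cell viability in the single-dose screen, relative to plate controls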
# TROY NFkB inh – inhibitors of TROY-driven NF-kB signaling, primary screen, Q293 LMP1-TROYcd cells, NF-kB luciferase, uHTS; Q293 LMP1-TROYcd NF-kB luciferase reporter, 4 h; inhibition, % at 10 µM; 360,000 tested, 0.98% active; AID 1347056, 2019;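 active means compounds whose plate-normalised and pattern-corrected inhibition of the luciferase reporter signal at the single screening dose is 50% or more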
# HSP90 refold inh – HSP90 inhibitors, primary screen, cell lysate, luminescence; Rabbit reticulocyte lysate, luciferase refolding luminescence, 3 h; inhibition, % at 5.6 µM; 290,000 tested, 0.91% active; AID 1789, 2009;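 active means inhibition above the screen-wide mean plus 3 SD, computed separately per campaign, cut at about 16% in these data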;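 further: 0% = DMSO wells and 100% = 60 µM geldanamycin wells; inhibitors lower the luminescence because luciferase stays unfolded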
# * hit, by the source's call; x = no result given. Only some compounds are listed: those with a hit (about 3.5% of all), similar ones and a draw of the others.
SMILES,PPC-1+TRAIL kill,TWEAK-Fn14 inh,Platelet DG rel,TRAIL sens C8,TROY NFkB inh,HSP90 refold inh
N#C/C(=C\c1ccc([N+](=O)[O-])cc1)c1ccccn1,-21.1,-30.4,0.1,11.1,-76.4,3.2
Cc1cc(=O)oc(C)c1C(=O)NCCNC(=O)c1c(C)cc(=O)oc1C,22.2,11.5,85.0*,-5.2,30.4,-1.3
COC(=O)c1c(NC(=O)COc2ccc(Cl)cc2)sc2c1CC(C)(C)NC2(C)C,x,-165.7,3.9,73.3*,19.4,6.5
O=S(=O)(CCN1CCCCC1)CCS(=O)(=O)CCN1CCCCC1,x,10.5,x,23.6,61.0*,x
CCOc1ccc(N/C=C/C(=O)c2ccccc2)c([N+](=O)[O-])c1,73.4*,85.9*,85.4*,91.1*,49.3,14.8
O=C1CC(=O)N(Cc2ccco2)C(=S)N1,-14.8,51.3*,-1.5,3.5,4.6,1.7
CC(C)CN1C(=O)C(=O)N(CC(=O)NCCCc2ccccc2)C1=O,x,-4.4,x,-9.8,-8.4,x
Cc1ccc(CN(C)C(=O)CCNS(=O)(=O)c2ccccc2)o1,x,-2.2,x,-6.7,-2.3,x
FC(F)(F)c1nnc2c(Sc3ccccc3)nc3ccc(Cl)cc3n12,27.2,53.1*,13.7,47.2,-6.5,1.5
CCC(=O)N1c2ccc(S(=O)(=O)NCc3ccccc3)cc2CC1C (centres undefined),x,-7.1,-9.8,0.3,-25.2,-9.2
Cc1[nH]c2ccccc2c(=O)c1C(=O)/C=C/c1ccccc1,-13.6,88.1*,-2.8,14.4,63.6*,-1.9
O=C(/C(=C(\O)c1ccccc1)c1ncc[nH]1)c1ccccc1,22.8,1.3,8.9,-5.0,-10.3,-1.3
Cc1ccc(C(=O)Nc2ccc(-c3csc(C)n3)cc2)cc1,11.4,20.8,-1.4,11.4,-24.0,0.9
CC(C)NC(=O)c1ccc(N(Cc2ccc(Cl)cc2)S(C)(=O)=O)cc1,x,-2.1,0.9,7.1,11.8,-3.3
Cc1ccccc1OCC(=O)Nc1ccc(N2CCN(C(=O)c3ccco3)CC2)cc1,x,3.0,-11.3,12.6,38.6,-7.0
COc1ccc(/C=C/C(=O)O)cc1S(=O)(=O)Nc1ccc2c(c1)OCO2,0.0,-1.8,-3.0,14.9,8.4,1.8
CCOC(=O)c1c(C)nc(C)c(C(=O)OCC)c1-c1ccco1,-3.0,-10.6,-8.4,-13.5,-2.4,3.4
Cc1ccc(-n2cc(C(=O)c3ccc(F)cc3)nn2)cc1Cl,12.8,52.6*,28.0,13.7,41.1,8.4
Oc1ccc(C[C@H]2CN([C@@H](Cc3ccccc3)CN3CCCC3CN3C(=S)NC[C@@H]3Cc3ccccc3)C(=S)N2CC2CCCCC2)cc1 (some centres undefined),x,3.4,x,-7.6,6.0,x
CN(C)c1ccc(C=Nc2ccccc2C(N)=O)cc1,79.9*,-2.3,x,85.0*,-49.1,10.5
C=CC(=O)Nc1cccc(Oc2ncnc3[nH]cc(-c4cnc5ccccc5c4)c23)c1,x,65.4*,x,-29.9,52.6*,x
Cc1onc(-c2c(F)cccc2Cl)c1C(=O)N=C(N)N1CC(C)OC(C)C1 (centres undefined),-4.2,-7.9,5.1,-1.0,2.1,0.4
CC(C)CN(C(=O)COc1ccc2ccc(=O)oc2c1)C1CCS(=O)(=O)C1 (centres undefined),x,61.3*,7.1,-23.4,-12.2,0.2
CCOC(=O)c1ccc(NC(=O)CCc2ccc(C)o2)cc1,-4.1,2.9,62.3*,18.5,-22.7,2.1
O=C(COC(=O)c1ccc2c(c1)OCCO2)NCCc1ccc(F)cc1,x,-4.2,x,23.4,0.0,x
C[C@@H]1ON(C)[C@H]2C[C@H]3c4cc(-c5cccc(F)c5)ccc4CCN3C(=O)[C@@H]12,x,17.3,x,6.4,20.6,x
Cc1ccc(-n2nnnc2Sc2ccc(S(=O)(=O)NCCN(C)C)cc2[N+](=O)[O-])cc1,19.6,97.2*,0.8,18.2,33.1,7.4
Cc1cc(C)c(C)c(S(=O)(=O)N2CCN(C(=O)c3cc(=O)[nH]c4ccccc34)CC2)c1C,2.2,53.6*,-0.3,-4.6,7.3,4.1
